EWS-Fli block = EWS/Fli transcriptional activity inhibition | A673 NR0B1-luciferase reporter, viability-normalised | inhibition, % at 12.6 µM | actives 0.67% (n = 350,000) | AID 651661;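 active = mean inhibition of at least 50% after viability correction, with every replicate also passing that limit; inconclusive = mean reaches 50% but only one of two replicates passes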;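 also: firefly luciferase signal divided by Alamar Blue viability fluorescence both relative to DMSO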
TRPM1 prom inh = reduces MITF-dependent TRPM1 promoter luciferase signal. inhibition, % at 12.5 µM. actives 0.83% (n = 330,000). SK-MEL-5 TRPM1 promoter luciferase, 24 h;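 active = mean inhibition across replicates of 60% or more, whatever share of single replicates reaches that level; inconclusive = some that reach 60%, reason not given; inactive = mean inhibition across replicates below 60%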
LMP1 NFkB inh = reduces LMP1-driven NF-kappaB luciferase signal; LMP1-induced NF-kappaB luciferase reporter cells, luminescence; inhibition, % at 12.5 µM; actives 0.69% (n = 350,000); in the data active = inhibition above about 41%; inconclusive = no clear call, values can overlap the other calls;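 also: 0% = neutral control wells and 100% = reference inhibitor control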
Shn3 inh set2 = reduces Shn3 3'UTR luciferase signal in osteoblasts | Clone20 osteoblast Shn3 3'UTR firefly luciferase, 24 h | actives 0.52% (n = 360,000) | inhibition, % at 12.5 µM;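 active = mean inhibition of at least 75% with every replicate also reaching 75%; inconclusive = mean inhibition at least 75% but some replicate below; inactive = mean inhibition below 75%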;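 also: 0% = median of neutral control wells and 100% = pilot-screen positive control compound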
LGR2 inh = Drosophila LGR2 receptor signaling inhibition; AID 720647; actives 0.35% (n = 380,000); inhibition, % at 9.99 µM; HEK293 LGR2, CRE-luciferase, bursicon-stimulated, 4 h;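 active = drop in luminescence signal, shown as inhibition above about 50% in the replicate tests, limit read from the data, passing the limit was not always enough; inconclusive = probably only some replicates passing the limit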;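 also: agonist challenge used bursicon conditioned medium at about half maximal strength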
PAX8 reporter = PAX8 transcriptional activity inhibition. RMG-I TPO-luciferase reporter, SteadyGlo, 24 h. inhibition, % at 12.6 µM. actives 1.2% (n = 360,000). AID 652154;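 active = mean replicate inhibition at least 60% with every replicate also reaching 60%; inconclusive = only one of the two criteria is met; inactive = mean below 60% and not all replicates reaching 60%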;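 also: luciferase light reporting Pax8 driven TPO promoter activity; plate controls were median of neutral control wells for no effect and mitoxantrone controls for full effect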
* marks the source's active call; other numbers are inactive results; u = inconclusive; x = not tested or not shown; ! = not active in a repeat. Shown are actives, neighbours in structure and some others; about 2.2% of the full set was active somewhere.

SMILES	EWS-Fli block	TRPM1 prom inh	LMP1 NFkB inh	Shn3 inh set2	LGR2 inh	PAX8 reporter
O=C(CCCC(=O)N/N=C\c1ccccn1)N/N=C\c1ccccn1	6	7	-7	0	-3	0
C=CCCC(=O)Nc1nc(C)c(-c2csc(Nc3cc(OC)ccc3OC)n2)s1	58*	40	-1	26	16	56
C[C@@H]1CN([C@H](C)CO)C(=O)c2cc(NC(=O)C3CCCCC3)ccc2O[C@H]1CN(C)Cc1ccccc1	4	x	x	x	-2	-5
C[C@H](CO)N1C[C@H](C)[C@@H](CN(C)S(=O)(=O)c2cccs2)Oc2ccc(NC(=O)CCCCCC(=O)Nc3ccccc3N)cc2CC1=O	40	x	x	x	5	20
O=C(CNC(=O)c1ccc(S(=O)(=O)N2CCCC2)cc1)N/N=C/c1ccccc1Cl	x	3	15	41	8	10
O=C(Nc1cccc(Cl)c1)Nc1cnccn1	x	-20	-2	12	7	-26
Cc1csc(=O)n1CCC(=O)OCC(=O)c1c(N)n(CC(C)C)c(=O)n(C)c1=O	8	12	17	80	-4	9
Cc1ccccc1S(=O)(=O)N1CC(=O)N2[C@H](CO)[C@H](c3ccc(C#CCC(C)C)cc3)[C@H]2C1	-1	x	x	x	11	66*
CCCNC(=O)N1C[C@@H](C)[C@H](OC)CN(C)C(=O)c2ccc(NC(C)=O)cc2OC[C@H]1C	3	x	x	x	17	x
N#CC(C#N)=C1C=CC=CN1/C(=C\c1ccco1)C(=O)c1ccccc1	78*	104*	0	96*	100*	122*
Cc1ccc2nc(-c3cccc(SC4CCCCC4)c3)c(NCc3ccccc3)n2c1	15	0	2	82	10	21
Cc1ccc2c(Cl)cc(Cl)c(O)c2n1	6	73*	40	66	11	9
CCOC(=O)[C@H]1[C@H]2COc3ccc(C)cc3[C@@H]2N2C(=O)CN(Cc3ccc(OC)cc3)C(=O)[C@@]12C	9	-3	45*	13	7	-9
CCCCCc1cc(=O)oc2c(C(CCN(CC)CC)c3ccc(N(C)C)cc3)c(OC)cc(OC)c12 (configuration not stated)	21	89*	0	13	42	u
COCCNc1nnnc2c1sc1nc(N3CCOCC3)c3c(c12)CC(C)(C)OC3	5	-1	0	-9	-1	3
S=C(NCc1cccs1)Nc1ccccc1	12	3	-2	-16	13	8
COC(=O)C1=C(C)N(Cc2cccc(C(F)(F)F)c2)C(=NCc2ccc(C(F)(F)F)cc2)NC1c1ccc(Cl)cc1 (configuration not stated)	41	x	x	x	55*	12
O=C(CCN1C(=O)/C(=C/c2cccs2)SC1=S)Nc1cccc(O)c1	3	-11	-1	-51	-8	9
Cc1ccc(-n2nnnc2CNC(=O)c2ccc([N+](=O)[O-])o2)cc1C	26	62*	-40	6	7	84*
CO[C@@H]1CN(C)C(=O)c2cc(NC(=O)c3nc4ccccc4s3)ccc2OC[C@@H](C)N(Cc2cncnc2)C[C@H]1C	-11	x	x	x	1	x
C=CCNc1nc2cc(-c3ccccc3C)sc2c(=O)n1C	63*	x	x	-46	-24	-10
O=c1cc(O)c2sc(Nc3ccc(Cl)c(F)c3)nc2[nH]1	29	7	-38	3	-4	70*
CCOC(=O)c1cc2c(=Cc3ccc(N(C)C)cc3)c3ccccc3n2[n+]1C	1	86*	10	u	12	20
C[C@@H]1CN([C@@H](C)CO)S(=O)(=O)c2ccc(C#Cc3cccc(F)c3)cc2O[C@H]1CN(C)C(=O)NC1CCCCC1	7	x	x	x	-14	26
Cn1cnnc1Sc1ccc(/C=C/C(=O)c2ccc(O)cc2)cc1[N+](=O)[O-]	69*	5	-6	-3	66*	1
SMILES	EWS-Fli block	TRPM1 prom inh	LMP1 NFkB inh	Shn3 inh set2	LGR2 inh	PAX8 reporter
CCCCCCCCCCCCCC(=O)NO	55*	8	-3	-4	25	5
O=C(NCCc1ccc(Cl)cc1)c1ccc2c(c1)OCO2	-49	-44	-43	-95	-123	-181
CC(C)CC#Cc1ccc2c(c1)O[C@@H](CN(C)C(=O)CN(C)C)[C@@H](C)CN([C@@H](C)CO)S2(=O)=O	7	x	x	x	-24	x
N=c1c2c(n(Cc3ccc(Cl)c(Cl)c3)c3c1CCC3)CCCC2	x	71*	6	79	x	x
COc1ccc(C(C(=O)NC2CCCCC2)N(C(=O)CCl)c2cccc(Cl)c2)cc1 (configuration not stated)	53*	88*	-1	92*	x	115*
CCn1c(-c2ccccc2)c(C(=O)CCl)c2ccccc21	34	73*	9	15	34	39
COc1ccc(-c2nc(-c3ccc(NC(=O)c4ccncc4)cc3)no2)cc1OC	x	x	27	90*	x	x
Cc1ccc(S(=O)(=O)N(C)C[C@H]2OCCCC[C@@H](C)Oc3ccc(N(C)C)cc3C(=O)N([C@H](C)CO)C[C@H]2C)cc1	7	x	x	x	8	47
C[n+]1ccc(/C=C/c2c[nH]c3ccc(F)cc23)cc1	28	19	11	-4	17	70*
CCOc1ccc2[nH]c(=O)c(CN(CCN3CCCC3)C(=S)Nc3ccccc3OCC)cc2c1	55*	58	-6	-10	3	4
CCCCn1c(=N)n(CC(=O)c2ccc(Br)s2)c2ccccc21	63*	90*	-70	58	36	72*
Cc1noc(C)c1NC(=O)Nc1ccc2c(c1)C(=O)N([C@@H](C)CO)C[C@@H](C)[C@@H](CN(C)S(=O)(=O)c1ccccc1)O2	-15	x	x	x	5	x
COc1ccc2[nH]c(C)c(CCN3C(=O)OC(C)(C)C3(C)O)c2c1 (configuration not stated)	-4	-7	90*	6	-13	17
COc1ccc(S(=O)(=O)Nc2ccc3c(c2)CC(=O)N([C@H](C)CO)C[C@H](C)[C@@H](CN(C)Cc2ccc(C(F)(F)F)cc2)O3)cc1	19	x	x	x	x	113*
COc1cccc(S(=O)(=O)Nc2ccc3c(c2)[C@@H]2C[C@H](CC(=O)NCc4cccc(F)c4)O[C@@H](CO)[C@@H]2O3)c1	7	x	x	x	-24	21
C[C@H]1CCCCO[C@@H](CN(C)Cc2ccc(C(F)(F)F)cc2)[C@@H](C)CN([C@@H](C)CO)C(=O)c2cc(NC(=O)C3CCCCC3)ccc2O1	11	x	x	x	19	-20
COC(=O)C1=C(C)N(Cc2ccc(C(F)(F)F)cc2)C(=NCc2ccccc2)NC1c1ccc(C(F)(F)F)cc1 (configuration not stated)	43	x	x	x	u	84*

Screening data: PubChem BioAssay, Broad Institute
